# Screening data (PubChem)
# Only some compounds are listed: those with a hit (about 1.9% of all), similar ones and a draw of the others.
# FUS suppressor – qHTS for Suppressors of FUS Proteinopathy: Primary screen using FUS-linked yeast assay. 390,000 compounds, 0.24% hits. S. cerevisiae FUS-expressing, growth rescue, OD600, 24 h. AID 1347120, 2019. Potency, µM (titrated, usually from 76.6 µM), hits mostly activators;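 further: potency means the concentration at half of the fitted maximal effect; plate controls were DMSO vehicle for no effect and reference control for full effect; nearly all actives have a fitted effect of over 55% in size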
#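 Yeast FUS proteinopathy model; galactose-induced FUS (2%), starting OD 0.005. Cpds in dilution series, 24hr, 30C, 99% humidity. Abs 600 nm growth. Pos ctrl CP55940 (top 92uM final); neg ctrl DMSO.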
# LDHA block – qHTS assay for inhibitors of human lactate dehydrogenase. purified LDHA, NADH/diaphorase-resazurin fluorescence; stronger effect = lower value. 480,000 compounds, 0.15% hits. activity change, % (values are at about 110 or 230 µM). L-lactate dehydrogenase A chain (Homo sapiens), P00338. AID 1347041, 2019; in the data active means activity change below about -30%; inconclusive means mostly about -25% to -30%;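 further: plate controls were DMSO wells for no effect and wells without enzyme for full effect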
#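 Resorufin fluorescence (ex540/em590), read at 0 and 20 min after diaphorase/resazurin addition, reports the NADH left after a 5 min room-temperature reaction of 2 nM human LDH5 with 0.06 mM NADH and 0.2 mM pyruvate.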
# TDP-43 yeast inh – qHTS of TDP-43 Inhibitors. TDP-43 expressing yeast growth rescue, BacTiter-Glo, 24 h. 410,000 compounds, 1.8% hits. Potency, µM (doses to about 46.1 µM), without a hit: at the top dose growth rescue (activation), hits mostly activators; further: potency means the concentration at half of the fitted maximal effect; % of control where 0% means no effect; nearly all actives have a fitted effect of over 50% in size
#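 In this qHTS, compounds that restore growth of yeast expressing TDP-43 appear as activators. Cells (OD600=0.02, galactose medium, raffinose-pregrown) are incubated with compound 24 hr at 30 deg C and growth is quantified by BacTiter-Glo.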
# aSyn rescue – qHTS of alpha-syn Inhibitors | 370,000 compounds, 0.14% hits | Potency, µM (doses to about 46.1 µM), for the others: at the highest dose growth rescue (activation), most hits filed as activators | Yeast expressing alpha-synuclein, growth rescue, BacTiter-Glo, 24 h; further: potency means the concentration at half of the fitted maximal effect; % of control where 0% means no effect; nearly all actives have a fitted effect of over 65% in size
#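 Rescue of yeast growth: cells expressing toxic alpha-synuclein, induced in galactose at OD600 0.02, incubated with compound 24 h at 30 C. ATP luminescence quantified growth; inhibitors of toxicity appear as activators.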
# Abeta rescue – qHTS for compounds that reverse cellular toxicity of Amyloid beta (A-beta) peptide in yeast: Primary Screen | yeast expressing A-beta42, growth rescue, OD600, 48 h; response scale: 0% DMSO, 100% iron-clioquinol control | Potency, µM (doses to about 46.1 µM), hits mostly activators | 410,000 compounds, 0.063% hits | AID 1347071, 2019; further: potency means the concentration at half of the fitted maximal effect; nearly all actives have a fitted effect of over 55% in size
#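 Yeast growth medium received pinned compounds, then yeast cells expressing toxic A-beta were added; plates incubated at 30 C for 48 hr. Growth read as absorbance at 600 nm, normalized to DMSO and equimolar FeCl3 plus clioquinol controls.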
# PTHR1 agonist – qHTS for PTHR1 Agonists: Primary Screen; Parathyroid hormone/parathyroid hormone-related peptide receptor (Homo sapiens), Q03431; Potency, µM (series often up to 115 µM), for inactives: top-dose activation, hits mostly activators; HEK293 GP2 PTHR1 cells, GloSensor cAMP luminescence, 1 h; 410,000 compounds, 0.075% hits; AID 743266, 2014; further: potency means the concentration at half of the fitted maximal effect; nearly all actives have a fitted effect of over 55% in size
# Target sequence (Q03431 whole entry, looked up): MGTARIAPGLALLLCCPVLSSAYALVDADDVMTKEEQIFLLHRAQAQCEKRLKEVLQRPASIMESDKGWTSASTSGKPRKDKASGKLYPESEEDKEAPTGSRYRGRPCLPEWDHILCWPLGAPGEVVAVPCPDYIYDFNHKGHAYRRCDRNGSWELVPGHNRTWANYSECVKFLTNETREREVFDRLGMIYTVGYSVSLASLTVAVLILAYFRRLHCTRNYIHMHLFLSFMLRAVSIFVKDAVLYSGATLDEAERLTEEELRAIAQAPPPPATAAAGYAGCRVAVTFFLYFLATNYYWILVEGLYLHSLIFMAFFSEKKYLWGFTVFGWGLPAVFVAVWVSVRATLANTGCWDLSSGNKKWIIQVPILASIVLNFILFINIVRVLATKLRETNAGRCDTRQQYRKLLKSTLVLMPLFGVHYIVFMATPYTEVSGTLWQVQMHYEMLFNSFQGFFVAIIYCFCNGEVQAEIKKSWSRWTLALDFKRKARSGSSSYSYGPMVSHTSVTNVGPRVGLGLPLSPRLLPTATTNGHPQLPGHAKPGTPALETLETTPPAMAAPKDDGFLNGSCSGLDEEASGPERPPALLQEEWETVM
#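 HEK-293-derived GP2 cells expressing PTHR1 and a GloSensor cAMP reporter, 3,000/well, plated overnight, given luciferin plus IBMX (each 0.5 mM as added) for 1 h at 37 °C, then compound for 1 h at 37 °C. Luminescence was read after 15 min at room temperature.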
# * marks the source's active call; other numbers are inactive results; i = inactive; ? = inconclusive; . = not tested or not shown; [ ] = dose if it differs, or a comment. Unless noted, the call rests on the fitted dose curve; in most records, active means well fitted curve in the direction sought with a large enough effect; inconclusive means small, poorly fitted or top-dose-only effect, or another doubt; inactive means no such curve, though single readings can be large; an effect the other way counts as inactive or inconclusive.
SMILES,FUS suppressor,LDHA block,TDP-43 yeast inh,aSyn rescue,Abeta rescue,PTHR1 agonist
O=C(Nc1ccc(C(=O)Nc2cccc3ncccc23)cc1)c1ccccc1,.,3,.,.,.,.
CN(C(=O)c1ccc(NC(=O)Cc2cccc(NC(=O)C3CCCN(C(=O)C4CCC4)C3)c2)cc1)C1CCCC1 (stereo not given),?,-8,-19%,2%,i,-13%
CC1(C)N=C(SCC(=O)Nc2ccc(Cl)cc2)C(c2ccc(Cl)cc2)=N1,i,0,35µM*,-10%,i,i
CN(C)C1(CNC(=O)c2ccccc2-c2ncc(-c3ccccc3)o2)CCCCC1,.,4,.,.,.,.
CCN(C(=O)CSc1nnc(N2CCOCC2)n1-c1cccc(F)c1)C1=CCCCC1,.,3,.,.,.,.
O=S(=O)(Cc1ccccc1F)CC1COc2ccccc2O1 (stereo not given),.,-4,.,.,.,.
O=C(CN1CCN(S(=O)(=O)c2cc(Cl)ccc2Cl)CC1)Nc1cccc(F)c1,i,-6,35µM*,9%,i,-20%
CCSc1ccccc1C(=O)N1CCN(c2nc3ccccc3s2)CC1,i,1,18µM*,.,i,-47%
CCCCCOc1ccc(C(=O)N(Cc2ccccc2)C2CCS(=O)(=O)C2)cc1 (stereo not given),?,-2,20µM*,.,i,-65%
Cc1nc([N+](=O)[O-])c(Br)n1CC(=O)c1ccc2ccccc2c1,14µM*,1,16µM*,1%,i,-11%
Cc1ccc(Cc2nc3ccccc3nc2SCC(=O)N2CCCCC2C)cc1 (stereo not given),?,-3,35µM*,.,i,-35%
CNC(=S)N/N=C(\C)c1ccc(Cl)s1,i,-12,14µM*,-9%,?,i
CCN1CCN(C(=O)CCCn2nc(C)c3c(C)n(-c4ccc(C)cc4)nc3c2=O)CC1,.,-2,.,.,.,.
Cc1cccc(Nc2ncnc3onc(-c4cccc(Cl)c4)c23)c1C,?,-5,13µM*,-2%,i,-22%
Cc1ccccc1C(=O)NNC(=S)NC(=O)c1cccs1,i,-2,?,3.5µM*,i,-3%
COc1ccc(C2Nc3ccccc3C(=O)N2Cc2ccc(-c3ccccc3)cc2)cc1COc1ccc(NC(C)=O)cc1 (stereo not given),.,3,.,.,.,.
S=C(Nc1ccc2nsnc2c1)NC1CCCCC1,.,32,13µM*,-13%,i,-21%
Nc1nc2ccc(Oc3ccccc3)cc2s1,.,-5,11µM*,-12%,i,-27%
O=C(O)/C=C/c1ccc(Br)cc1,.,6,.,.,.,.
Cc1cc(C)nc(N(C#N)Cc2ccc(Cl)cc2)n1,i,-2,26%[9.22 µM],14%,i,-7%
O=C(CSCc1ccc(Cl)cc1)N1CCOCC1,i,-3,6%,1%,i,i
COc1ccccc1-c1cnc(N)nc1-c1ccc(OCc2ccc(F)cc2)cc1O,.,2,.,.,.,.
CNC(=O)COc1ncnc2c(Cl)cc(Cl)cc12,.,3,.,.,.,.
CNS(=O)(=O)Cc1ccccc1CNC(=O)c1cccc(F)c1,.,8,.,.,.,.
c1cc2c3c(cccc3c1)/C(=N/OCC1CO1)C2 (stereo not given),.,-31*,.,.,.,.
SMILES,FUS suppressor,LDHA block,TDP-43 yeast inh,aSyn rescue,Abeta rescue,PTHR1 agonist
CC(C)CNc1ncnc2onc(-c3ccc(Cl)cc3)c12,i,-2,11µM*,.,i,-22%
Cc1cc(SCC(=O)N/N=C/c2ccc(O)c(O)c2O)c(C)cc1Br,.,37,5%,16µM*,i,-8%
Cn1c(=O)c(-c2ccccc2[N+](=O)[O-])c(Cl)c2ccccc21,i,-5,16µM*,10%,i,-37%
Clc1ccc(CSc2nnc(-c3c[nH]c4ccccc34)o2)cc1,i,-4,-18%,-1%,i,-95%
Cc1ccc(Cl)cc1Nc1nc(-c2cccnc2)cs1,i,-1,13µM*,3%,i,i
Cc1nc2ccc(NC(=O)COc3ccccc3)cc2s1,i,-2,?,-68%,i,i
